# Assay results from ChEMBL document CHEMBL3433997, “St. Jude Leishmania screening dataset” (2016).
# Target: Solute carrier family 2, facilitated glucose transporter member 1 (Homo sapiens) (UniProt P11166)
# Experiment: ST_JUDE_LEISH: Cytotoxicity at 2uM final concentration against transgenic Leishmania Mexicana promastigotes LmGLUT1 that are glucose transport deficient and complemented with the human glucose transporter GLUT1. Activity is measured by DNA content using SYBR green in vitro
# Format: functional
# Chain of Solute carrier family 2, facilitated glucose transporter member 1 (Homo sapiens) (P11166 whole entry): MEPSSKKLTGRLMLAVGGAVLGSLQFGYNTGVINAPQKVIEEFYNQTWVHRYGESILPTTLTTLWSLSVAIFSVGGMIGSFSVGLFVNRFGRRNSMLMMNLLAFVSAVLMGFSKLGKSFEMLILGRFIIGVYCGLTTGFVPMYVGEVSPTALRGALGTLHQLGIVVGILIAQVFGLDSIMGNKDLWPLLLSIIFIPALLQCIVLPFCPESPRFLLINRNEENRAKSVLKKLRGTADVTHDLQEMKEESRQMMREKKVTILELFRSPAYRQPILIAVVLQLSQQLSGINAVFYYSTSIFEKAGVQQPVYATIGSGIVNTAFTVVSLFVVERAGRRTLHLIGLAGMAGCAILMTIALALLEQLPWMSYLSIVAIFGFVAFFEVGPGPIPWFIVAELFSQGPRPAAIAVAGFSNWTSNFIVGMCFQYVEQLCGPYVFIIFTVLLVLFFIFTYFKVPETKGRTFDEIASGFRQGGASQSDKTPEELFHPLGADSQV
row,Structure (SMILES),inhibition [%]
1,CCOc1cc(C(=O)NCCCN2CCN(c3cccc(Cl)c3)CC2)ccc1-c1nc2cc(Cl)c(F)cc2[nH]1,-0.54
2,COc1cc(Cc2cnc(N)nc2N)ccc1OCC(=O)Nc1ccc(C)cc1,8.4
3,CCCC1N=C(N)N=C(N)N1c1ccc(C)cc1 (stereo not given),4.06
4,COc1ccc2nccc([C@@H](O)CN3CCC(NCc4cc5ccccc5cn4)CC3)c2n1,12.2
5,Cc1cc2nc(-c3cccc(C(=O)NC4CCN(Cc5ccccc5)CC4)c3)[nH]c2cc1C,1.16
6,Cc1ccc(C(=O)Nc2cccc(CN3CCCN(Cc4ccc(O)cc4)CC3)c2)cc1,1.89
7,CCCc1cc(Cc2cnc(N)nc2N)cc(CCC)c1OC,4.11
8,O=C(/C=C/c1ccc(C(F)(F)F)cc1)NCCCCCN1CCN(C(=O)Nc2ccc(F)c(Cl)c2)CC1,3.33
9,O=c1cc(NCCCNCc2ccc(Cl)c(Cl)c2)[nH]c2cc(F)cc(F)c12,3.21
10,CS(=O)(=O)CCNc1nccc(N2CCc3ncnc(Nc4ccc(OCc5cccc(F)c5)c(Cl)c4)c3C2)n1,-1.94
11,COc1ccc2nccc([C@@H](O)CN3CCC(NCc4ccc5c(c4)N(C)C(=O)CO5)CC3)c2c1,0.27
12,Cc1ccc(-c2nnc(-c3ccc(C(=O)NC4CCN(Cc5ccc(C#N)cc5)CC4)cc3)o2)cc1Br,8.8
13,CCc1ccccc1-c1csc(C(=O)NCC2CCN(Cc3ccc(C(C)(C)C)cc3)C2)c1 (stereo not given),6.04
14,N#Cc1ccc2[nH]cc(CN3CCC4(CC3)CN(CCNCc3ccccc3)C(=O)CO4)c2c1,2.13
15,Cc1ccc(NC(C)C(=O)Nc2ccc(C#N)cc2)cc1S(=O)(=O)N1CCCCC1 (stereo not given),58.5
16,c1ccc(CN2CCC(NCc3cccc(-c4cncc5ccccc45)c3)CC2)cc1,9.44
17,CCN1CCN(c2ccc(NC(=O)c3cc4c(C)nn(-c5ccccc5)c4s3)cc2C)CC1,1.44
18,NC(=O)c1ccc(C(=O)Nc2cccc(-c3cccc(-c4nc5cc(C(F)(F)F)ccc5[nH]4)c3)c2)cc1,3.29
19,C=CCOC(=O)O[C@@H]1[C@@H](OC(=O)OCC=C)[C@@H](OC)O[C@H](COC(c2ccccc2)(c2ccccc2)c2ccccc2)[C@H]1OC(=O)OCC=C,4.46
20,Cc1noc(C)c1-c1cccc(CNCc2ccc(-c3ccc(-c4nc5cc(C(F)(F)F)ccc5[nH]4)s3)cc2)c1,3.88

row,Structure (SMILES),inhibition [%]
1,Cc1cc(Br)cnc1CCCCNc1cc(=O)c2ccccc2[nH]1,4.59
2,Cc1ccc(O)cc1Nc1ccnc2cc(-c3csc(CN4CCN(C)CC4)n3)ccc12,8.26
3,NCCNS(=O)(=O)c1ccc(-c2ccnc3[nH]c(-c4ccncc4)cc23)cc1,0.72
4,Cc1cc(NCCc2ccccc2)nc(NC(=N)Nc2ccc(Cl)cc2)n1,0.08
5,CC(C)(O)CC(C)(C)c1cc(Cl)ccc1O,6.46
6,CCCCc1ccc(C(=O)NC2CCN(C[C@H](O)c3ccnc4ccc(OC)cc34)CC2)cc1,66.8
7,O=C(Nc1ccc(-c2nc3ccccc3[nH]2)cc1)c1ccc(-c2cccc([N+](=O)[O-])c2)o1,-1.84
8,CCOc1ccc2[nH]c(C)cc(=NN=Cc3ccncc3)c2c1,0.75
9,COc1ccc(C(=O)Nc2nonc2-c2ccc(OC)c(OC)c2)cc1Cl,-0.82
10,CCOC(=O)Nc1cc(-c2csc(N=C(N)N)n2)cc([N+](=O)[O-])c1,0.23
11,Cc1cc(N[C@@H](CC(C)C)C(=O)Nc2ccccc2)nc(NCCc2ccc(F)cc2)n1,4.85
12,Cc1ccc(C)c(CC(=O)N2CCC(n3c(C)nc4ccc(F)cc43)CC2)c1,4.03
13,N#Cc1ccc(-c2ccc(C(=O)NCCCCN3CCC(c4cn(CCO)c5ccccc45)CC3)cc2)cc1,-0.57
14,O=C(Nc1ccc(OC2CCN(Cc3ccco3)C2)c(Cl)c1)c1ccc2ncccc2c1 (stereo not given),0.4
15,N#Cc1ccc(N/C(=N\c2ccc(-c3ccccc3)cc2)NC2CCCc3ccccc32)c(O)c1 (stereo not given),-1.53
16,Cc1ccc(-c2cncc(-c3cc(NC4CCN(Cc5ccccc5)CC4)nc(-c4ccccc4)n3)c2)cc1,2.11
17,CC(C)n1ncc2c3c(N)nc(N)nc3ccc21,1.85
18,COc1ccc(C(=O)N2CCN(c3ccc([N+](=O)[O-])c(NC4CC4)c3)CC2)cc1Br,14.4
19,Cc1cccc2nc(-c3ccc(-c4ccc(NC(=O)Nc5cccc(C#N)c5)cc4)s3)[nH]c12,9.25
20,Cc1cc(N2CCN(CC3CCN(C)CC3)CC2)nc(Nc2ccc(Br)cc2)n1,1.44
